Each molecule was assayed against PAS domain-containing serine/threonine-protein kinase (Homo sapiens) (UniProt Q96RG2). Conditions: at 1 µM.
Sequence of PAS domain-containing serine/threonine-protein kinase (Homo sapiens) (Q96RG2 whole entry, the tested form may be a part): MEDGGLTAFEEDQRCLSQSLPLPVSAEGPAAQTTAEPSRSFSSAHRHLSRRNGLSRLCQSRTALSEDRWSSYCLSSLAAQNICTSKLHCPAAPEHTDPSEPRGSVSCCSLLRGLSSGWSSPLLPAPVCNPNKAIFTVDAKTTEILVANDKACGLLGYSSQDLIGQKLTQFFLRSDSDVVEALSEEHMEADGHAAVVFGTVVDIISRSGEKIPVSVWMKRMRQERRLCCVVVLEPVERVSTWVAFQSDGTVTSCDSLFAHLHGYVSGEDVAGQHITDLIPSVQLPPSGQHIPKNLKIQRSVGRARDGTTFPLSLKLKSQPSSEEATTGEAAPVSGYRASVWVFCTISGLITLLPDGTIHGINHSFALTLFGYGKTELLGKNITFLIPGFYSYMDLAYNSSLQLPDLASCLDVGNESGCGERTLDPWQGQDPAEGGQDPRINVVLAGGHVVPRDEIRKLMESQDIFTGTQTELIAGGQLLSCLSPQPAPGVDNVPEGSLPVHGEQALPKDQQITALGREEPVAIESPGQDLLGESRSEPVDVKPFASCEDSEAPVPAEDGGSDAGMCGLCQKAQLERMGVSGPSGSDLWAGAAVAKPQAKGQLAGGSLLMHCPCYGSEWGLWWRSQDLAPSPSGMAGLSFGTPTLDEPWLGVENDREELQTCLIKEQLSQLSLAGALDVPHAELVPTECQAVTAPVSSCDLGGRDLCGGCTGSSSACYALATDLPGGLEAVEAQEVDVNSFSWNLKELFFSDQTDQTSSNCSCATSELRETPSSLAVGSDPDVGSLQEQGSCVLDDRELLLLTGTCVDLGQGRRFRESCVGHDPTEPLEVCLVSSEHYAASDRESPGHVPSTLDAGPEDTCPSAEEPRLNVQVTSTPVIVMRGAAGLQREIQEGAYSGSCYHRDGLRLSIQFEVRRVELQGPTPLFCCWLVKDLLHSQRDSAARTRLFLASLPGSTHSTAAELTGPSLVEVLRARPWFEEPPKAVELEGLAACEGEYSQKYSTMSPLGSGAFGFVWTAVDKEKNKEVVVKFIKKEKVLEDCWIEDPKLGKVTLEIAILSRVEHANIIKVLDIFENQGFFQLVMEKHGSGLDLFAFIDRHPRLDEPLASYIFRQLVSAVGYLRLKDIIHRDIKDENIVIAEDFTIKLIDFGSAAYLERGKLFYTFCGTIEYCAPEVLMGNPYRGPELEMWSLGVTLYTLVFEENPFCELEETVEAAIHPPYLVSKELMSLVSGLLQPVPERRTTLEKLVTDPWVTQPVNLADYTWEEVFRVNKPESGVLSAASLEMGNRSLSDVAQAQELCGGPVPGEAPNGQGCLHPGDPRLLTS
Molecule `COc1cc2ncnc(Nc3ccc(Oc4ccccc4)cc3)c2cc1OC` has a residual activity of 98%.
In the case of `COc1ccc(-c2cnc3c(-c4ccsc4)cnn3c2)cc1`, the residual activity is reported as 138%.
Work on `CN(C)CCCn1cc(C2=C(c3c[nH]c4ccccc34)C(=O)NC2=O)c2ccccc21` yielded a residual activity of 74%.
`Cc1cc(Nc2nc(-c3ccccc3)nc3ccccc23)n[nH]1` showed a residual activity of 108%.
`Cc1ccc(NC2=CC(=O)c3sc(C)nc3C2=O)cc1` gave a residual activity of 81%.
Molecule `CCOc1cc2ncnc(Nc3cccc(Br)c3)c2cc1OCC` has a residual activity of 79%.
`O=Nc1c(-c2c(O)[nH]c3ccccc23)[nH]c2ccccc12` gave a residual activity of 112%.
`c1ccc(-c2n[nH]cc2-c2ccnc3ccccc23)nc1` was tested, and the residual activity was 95%.
Work on `NC(=O)c1ccc2[nH]c(-c3ccc(Oc4ccc(Cl)cc4)cc3)nc2c1` yielded a residual activity of 134%.
`O=C1NC(=O)c2cc(Nc3ccc(F)cc3)c(Nc3ccc(F)cc3)cc21` showed a residual activity of 105%.
In the case of `O=C(O)c1ccc2c3c1cccc3c(=O)n1c3ccccc3nc21`, the residual activity is reported as 111%.
In the case of `Ic1cccc(CSc2nnc(-c3ccncc3)o2)c1`, the residual activity is reported as 108%.
`O=C1Nc2ccc(Cl)cc2/C1=C/c1cc(Cl)c(O)c(Cl)c1` showed a residual activity of 111%.
Work on `COc1cc2nccc(Oc3ccc(NC(=O)Nc4cc(C)on4)c(Cl)c3)c2cc1OC` yielded a residual activity of 100%.
Work on `Oc1c2ccccc2c2c3c(cccc13)N=N2` yielded a residual activity of 125%.
`CC#CC(=O)Nc1cc2c(Nc3ccc(F)c(Cl)c3)ncnc2cn1` gave a residual activity of 101%.
`Cn1cc(/C=C2\C(=O)Nc3ccc(S(N)(=O)=O)cc32)c2ccccc21` was tested, and the residual activity was 97%.
`O=c1c2ccccc2[nH]c(=S)n1CCN1CCC(=C(c2ccc(F)cc2)c2ccc(F)cc2)CC1` showed a residual activity of 85%.
Molecule `COc1ccc(CNC(=O)Nc2ncc([N+](=O)[O-])s2)cc1` has a residual activity of 133%.
For `Nc1nc(Nc2ccc(S(N)(=O)=O)cc2)nn1C(=S)Nc1c(F)cccc1F`, the residual activity was 108%.
`CCN(CC)CCCCN1c2ccccc2Oc2ccc(Cl)cc21` gave a residual activity of 88%.
For `Oc1n[nH]c2nnc(-c3c(-c4ccccc4)nn4ccccc34)cc12`, the residual activity was 100%.

— ChEMBL document CHEMBL2218924, “A broad activity screen in support of a chemogenomic map for kinase signalling research and drug discovery” (Biochem J, 2013)
